According to ChEMBL document CHEMBL3988442, “University of Dundee, Small-Polar-MMV Screening Library” (2021):
About 900 (1.7%) of roughly 53,000 compounds showed an effect of 50% or more. For the sample, strong results were picked, then their nearest neighbours and some compounds at random.

System: Mycobacterium tuberculosis
Experiment: Cornell - Phenotypic assay to identify agents that inhibit growth of Mycobacterium tuberculosis
Assay type: functional
Parameters: scale not given: direction of the effect not stated beside the values
Details: 10 mM as filed; unlikely as a test dose

Structure (SMILES) | Percent Effect [%]
Cc1nc(C)n(CC2CCCN2Cc2nc3ccccc3c(=O)[nH]2)n1 (stereo not given) | -38.81
COc1cc(CNCc2c(C)nn(C)c2N(C)C)ccc1C | 13.2
Cc1nn(CC(C)C)c(N(C)C)c1CNCCCNS(C)(=O)=O | 49.77
COCCN(Cc1ccco1)Cc1nc(-c2ccccc2)no1 | -9.832
CC(=O)c1ccc(Nc2nc(N)nc3c2nc(C)n3C)cc1 | 11.87
CC(SCC(=O)N(C)CC(=O)NC1CC1)c1cc(F)ccc1F (stereo not given) | -24.27
CNC(=O)c1cc(NC(=O)NC(C)CCc2cccn2C)ccc1F (stereo not given) | -1.57
Cc1nn(C)c(C)c1C(=O)NCc1cc(N(C)C)nc2ccccc12 | -29.39
CCC(O)CNc1ccc(-c2nc(CC(C)C)no2)cn1 (stereo not given) | 50.96
CS(=O)(=O)NCC1CCCN(C(=O)Nc2ccccc2N2CCCC2)C1 (stereo not given) | 12.25
CN1CCN(c2ncccc2N)CC1 | -43.88
CCC(C)NC(=O)Cn1ccc2sc(C)cc2c1=O (stereo not given) | 17.39
CC(=O)c1cccc(NC(=O)Cn2nc(-c3cccs3)oc2=O)c1 | -19.71
CSC(C)CCN(Cc1ccccn1)Cc1sccc1C (stereo not given) | 52.37
CN1C(=O)C2(CC(=O)Nc3[nH]ncc32)c2cc(F)ccc21 (stereo not given) | 1.042
Cc1[nH]c2c(C)cccc2c1CC(=O)N(C)CCN(C)C.O=C(O)CC(O)(CC(=O)O)C(=O)O | 27.37
COc1cccc(OC)c1CNC(Cc1ccsc1)c1ccc(C)cn1 (stereo not given) | 62.45
O=C(CN1CC(c2nc(-c3ccco3)no2)C1)NCc1ccc(F)cc1.O=C(O)C(=O)O | 26.13
O=C(CC(SC1CCCCC1)C(=O)O)c1ccc(Cl)cc1 (stereo not given) | 11.66
COC(=O)N1CC2(CCNCC2)c2cc(Cl)ccc21.Cl | 26.9
Cc1nc(-c2ccncc2)nc(N(C)CCc2ccncc2)c1C | -4.993
COc1cccc(CN(Cc2ccco2)Cc2[nH]cnc2C)c1.O=C(O)CC(O)(CC(=O)O)C(=O)O | -15.02
OCCOc1cc(F)ccc1NCc1ccc(F)c(F)c1 | 11.25
CCn1ccnc1CN1CCCN(C(=O)COC2CCCC2)CC1 | -24.49

Structure (SMILES) | Percent Effect [%]
Cc1cc(Nc2ccc(F)cn2)cc(C2CCN(Cc3ncc[nH]3)C2)n1 (stereo not given) | 67.32
Fc1cccc(N2C[C@H]3CCN(c4cccnc4)C[C@H]3C2)c1.O=C(O)C(F)(F)F | 50.35
CCC(c1ccccc1)S(=O)(=O)CCO (stereo not given) | -20.37
Cc1nc(CN2CCCN(Cc3nc4c(F)cccc4[nH]3)CC2)no1 | -62.54
Cc1nc(Nc2cnccn2)cc(C2CCN(CCO)C2)n1.O=CO (stereo not given) | -24.26
CC(=O)N1CCCC(c2nccnc2Nc2nc(C)cc(C)n2)C1 (stereo not given) | -9.848
CC(=O)N1CCc2c(nc(N(C)C)nc2N(C)CCC2CCCCO2)C1 (stereo not given) | -8.037
CCN(CC)c1nc(Nc2cccc(C(C)O)c2)nc2ccccc12 (stereo not given) | 104.6
CC(C(=O)Nc1ccccc1Sc1ccccc1)S(C)(=O)=O (stereo not given) | 13.38
CN(Cc1ccc(F)cc1)CC1(O)CCN(C(=O)c2cccs2)C1 (stereo not given) | -44.56
CC(C)c1cc(N2CCN(c3ccc(O)cc3)CC2)n2nccc2n1 | 106.1
CC(N)Cc1ccccc1Sc1ccc(O)cc1.CC(N)Cc1ccccc1Sc1ccc(O)cc1.O=C(O)C(=O)O (stereo not given) | 102.6
CCCn1cc(-c2ccnc(NC3CCc4ccccc43)n2)c(C)n1 (stereo not given) | 36.22
Cc1noc(CCCC(=O)Nc2ncccc2Br)n1 | -30.93
Cc1nsc(NCCNS(=O)(=O)c2ccccc2)n1 | 22.52
CC(C)(O)CN1CCN(C(=O)c2cc3ccccc3c(=O)[nH]2)CC1 | 11.41
CCc1oc(C(=O)N(C)Cc2ccncc2)cc1CN(CC)CC | 3.07
O=C1NCC2(CCCN(C(=O)CCn3cnc4ccccc43)CC2)O1 (stereo not given) | -0.9742
Cc1cc(C)n(CC2CN(CC(=O)NC3(C#N)CCCC3)CCO2)n1 (stereo not given) | -4.222
CC(=O)Nc1nc(C(=O)NCc2ccc(N3CCCC3)nc2)cs1 | -0.1463
CN1CC(=O)N(c2cccc(F)c2)CC12CCNC2 (stereo not given) | -13.58
CN(Cc1ccco1)[C@@H]1CN(Cc2cccs2)C[C@@H]2CCCO[C@@H]21.O=C(O)C(F)(F)F.O=C(O)C(F)(F)F | 3.22
COc1ccc(N(c2ccc(OC)cc2)c2ccc(C(=O)O)s2)cc1 | 27.51
Cc1nc(CN2CCc3nc(N4CCCC4)nc(NC(C)C)c3C2)cs1 | 75.47

Structure (SMILES) | Percent Effect [%]
COc1cccc(CC(C)NC(=O)NC(C)C)c1 (stereo not given) | 44.88
Cc1cccc(NS(=O)(=O)c2cnn(C)c2)c1C#N | -1.344
CC(=O)N1CCOC(c2ccnc(N(C)C)n2)C1 (stereo not given) | 23.94
Cc1nn2c(N3CCC(C(N)=O)CC3)cc(-c3ccccc3)nc2c1C | 21.25
CCC(C)NC(=O)c1coc(COc2cccc(F)c2)n1 (stereo not given) | 60.97
COc1ccc(NC(=O)CCc2c(C)nc3cc(O)nn3c2C)cn1 | 65.23
O=C(O)C1CCCN1c1nc(-c2ccc(Cl)c(Cl)c2)cc(C(F)(F)F)n1 (stereo not given) | 67.65
O=C1C(CS(=O)(=O)Nc2ccc(Br)cc2)=NC(=O)n2cccc21 | 17.38
COCC1CCN(C(=O)c2cn(Cc3cccc(C(F)(F)F)c3)nn2)C1 (stereo not given) | 30.37
O=C(N1CCOCC1)N1CCc2ncc(CN3CCCCC3)n2CC1.O=C(O)C(F)(F)F | 15.78
Fc1ccccc1NCc1nc2n(n1)CCCCC2 | 6.356
CSCC[C@H](NC(C)=O)c1nc(Cc2ccccc2)n[nH]1 | -11.93
CCNC(c1cccnc1)c1ccc(F)c(C)c1 (stereo not given) | -53.96
Cc1csc(CNc2cccc(OCCN3CCCC3)c2)n1 | 34.79
COc1ccc(Br)c(NC(=O)NCc2ncnn2C)c1 | -5.732
COC(=O)c1ccc(N2CCC(N(C)c3ccccc3)CC2)nn1 | 11.3
Cc1nn(C)c(C)c1S(=O)(=O)NCCn1ccc(-c2cccs2)n1 | -2.587
O=C(CNc1cc(-n2cnnn2)ccc1F)NCc1ccccc1 | 76.98
O=C(c1cc(C2CC2)on1)N1C[C@H]2CC[C@](O)(c3ccc(F)cc3)[C@H]2C1 | 6.085
CSc1nnc(N(CCC#N)CCC#N)s1 | 7.045
O=C(O)c1sccc1Oc1ccc(NC(=O)C2CC2)cc1 | 55.89
N#Cc1ccc(N2CCC(OCCc3ccccc3)CC2)nc1 | 51.1
